Screening results deposited in PubChem BioAssay by National Center for Advancing Translational Sciences (NCATS).
In the library only some 3.2% were active in any assay of this set; here they are far more common.
GALK inh: inhibitors of human galactokinase | Purified GALK, Kinase-Glo residual ATP luminescence | Potency, µM (top dose mostly 57.5 µM), most hits filed as inhibitors | actives 0.007% (n = 270,000) | AID 1868
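Human GALK (5 nM) with 35 uM ATP and 100 uM galactose in 20 mM HEPES pH 8.0, 5 mM MgCl2, 60 mM NaCl, 1 mM DTT, 0.01% BSA. After 1 h at room temperature, leftover ATP was read by Kinase-Glo Plus luminescence.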
Coupling enz: coupling enzyme interference in Giardia aldolase counter-screen | actives 0.67% (n = 290,000) | AID 2472 | activity change, negative = inhibition, % at 58.2 µM, hits read low | coupling enzyme system counterscreen, AmpLite Red fluorescence; in the data active means activity change below about -30%
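Coupling enzymes only (glyceraldehyde-3-phosphate) + compound, at 57.5 uM final, 10 min RT; add substrate/coupling/AmpLite Red mix, 20 min RT; fluorescence ex 525/em 598 nm. Actives flag coupling-system interference.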
USP2a block: blocks human ubiquitin-specific protease USP2a; O75604; USP2 core, Ub-CHOP2 coupled fluorogenic reporter, 485/531; Potency, µM (highest dose often 38.3 µM), actives largely listed as inhibitors; actives 0.01% (n = 330,000)
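Cell-free coupled assay: 10nM USP2 core preincubated 30min RT with compound in Tris-HCl pH 8.0/CaCl2/CHAPS buffer, then 25nM Ub-CHOP2 and 25nM reporter substrate; fluorescence (Ex 485/Em 531) read after 60min RT, normalized to NEM inhibition, concentration-response curves fitted.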
PLK1 PBD block: inhibitors of human PLK1 polo-box domain binding | Plk1 PBD binding of FITC phosphopeptide, fluorescence polarization | AID 720504 | Potency, µM, most hits filed as inhibitors | actives 2.8% (n = 360,000); further: series mostly up to about 57 µM; nearly all actives have a fitted effect of over 65% in size
VDR inhibitor: blocks the human vitamin D receptor; P11473; VDR-SRC2-3 peptide fluorescence polarization, 2 h; actives 0.93% (n = 400,000); Potency, µM, hits mostly inhibitors; AID 504847
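Compounds are added to VDR with labelled SRC2-3 coactivator peptide and held 2 h at room temperature. Inhibition of the VDR–peptide interaction is then read as a change in fluorescence polarization.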
USP1 inh: inhibitors of human USP1/UAF1 deubiquitinase | O94782 | recombinant USP1/UAF1, Ub-Rhodamine cleavage fluorescence | Potency, µM (titrated, usually from 57.1 µM), hits mostly inhibitors | actives 0.23% (n = 390,000); further: nearly all actives have a fitted effect of over 60% in size
Target sequence (O94782 whole entry, looked up): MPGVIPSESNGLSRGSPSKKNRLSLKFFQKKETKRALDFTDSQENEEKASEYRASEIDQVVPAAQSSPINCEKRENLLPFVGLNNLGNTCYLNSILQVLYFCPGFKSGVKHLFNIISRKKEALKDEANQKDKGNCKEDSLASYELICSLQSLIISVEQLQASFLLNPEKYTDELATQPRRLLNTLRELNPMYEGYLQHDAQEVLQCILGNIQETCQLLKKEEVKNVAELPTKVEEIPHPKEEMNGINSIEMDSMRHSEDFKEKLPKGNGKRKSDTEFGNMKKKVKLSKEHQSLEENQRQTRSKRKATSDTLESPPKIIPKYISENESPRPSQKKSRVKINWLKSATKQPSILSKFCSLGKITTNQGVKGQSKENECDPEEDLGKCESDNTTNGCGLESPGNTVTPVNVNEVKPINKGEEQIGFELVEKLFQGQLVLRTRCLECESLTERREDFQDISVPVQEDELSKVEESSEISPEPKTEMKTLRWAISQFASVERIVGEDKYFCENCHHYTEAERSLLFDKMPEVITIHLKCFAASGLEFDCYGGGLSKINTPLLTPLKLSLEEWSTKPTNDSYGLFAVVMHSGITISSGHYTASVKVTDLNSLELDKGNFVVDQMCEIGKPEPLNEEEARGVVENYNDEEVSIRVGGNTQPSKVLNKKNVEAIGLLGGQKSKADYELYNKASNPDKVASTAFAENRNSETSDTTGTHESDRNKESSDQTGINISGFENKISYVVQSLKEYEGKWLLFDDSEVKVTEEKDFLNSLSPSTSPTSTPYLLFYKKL
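USP1/UAF1 complex (1 nM) preincubated 15 min at room temperature with compound, then Ub-Rho substrate (150 nM final) added. Kinetic fluorescence at 480/540 nm over 6 reads at 60 s intervals; 50 mM HEPES pH 7.8, 0.5 mM EDTA, 0.1 mg/ml BSA, 1 mM TCEP, 0.01% Tween-20.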
A number is an active result; . = inactive; ? = inconclusive; / = no result given. Unless noted, the call rests on the fitted dose curve; in most records, active means well fitted curve in the direction sought with a large enough effect; inconclusive means small, poorly fitted or top-dose-only effect, or another doubt; inactive means no such curve, though single readings can be large; an effect the other way counts as inactive or inconclusive.

SMILES	GALK inh	Coupling enz	USP2a block	PLK1 PBD block	VDR inhibitor	USP1 inh
Cc1ccc(-c2nc(NCc3ccco3)n(C(=O)c3ccco3)n2)cc1	.	.	.	.	.	.
CCC(c1nnnn1C1CCCCC1)N1CCN(C2CCCC2)CC1 (stereo unspecified)	.	.	.	.	.	.
O=[N+]([O-])c1ccc(S(=O)Cc2ccccc2)c([N+](=O)[O-])c1 (stereo unspecified)	/	/	/	0.75µM	?	.
COc1ccc(N(CC(=O)Nc2ccccc2C)S(=O)(=O)c2ccccc2[N+](=O)[O-])c(OC)c1	.	.	.	7.5µM	?	.
CN(CC(=O)Nc1ccccc1C(=O)NC1CC1)Cc1ccc(Cl)cc1	/	/	.	.	.	.
COc1cc([C@@H]2c3cc4c(cc3[C@@H](O[C@@H]3O[C@H]5CO[C@@H](C)O[C@@H]5[C@@H](O)[C@H]3O)[C@@H]3COC(=O)[C@@H]23)OCO4)cc(OC)c1O	/	-49	/	/	/	/
CCOC(=O)c1c(NC(=O)c2ccco2)sc2c1CCCC2	.	.	.	26.7µM	?	.
COC(=O)c1nc(NC(=O)C(C)(C)C)n[nH]1	.	.	.	19µM	.	.
COc1ccc(C2C(C(C)=O)=C(C)N=c3s/c(=C/c4ccc5c(c4)OCO5)c(=O)n32)cc1 (stereo unspecified)	.	.	.	/	/	/
Cc1c(Cc2ccccc2)sc(NC(=O)Cc2ccccc2)c1C(N)=O	/	/	/	11µM	?	.
O=C1COc2ccc(OCc3ccc(F)cc3)cc21	.	.	.	.	.	.
O=C(Nc1cccc([N+](=O)[O-])c1)Nc1ccc2c(c1)CCC2	.	.	.	.	.	.
COc1cc2c(cc1NC(=S)Nc1cccc(C(F)(F)F)c1)oc1ccccc12	.	.	.	.	.	?
CCN(CC)S(=O)(=O)c1cccc(C(=O)N/N=C/c2ccc(O)c(O)c2O)c1	.	-41	.	8.4µM	.	.
C=CCOc1ccc(-c2nc3c(c(=O)[nH]c(=O)n3CCCC)n2C)cc1OC	.	.	.	21µM	?	.
O=C(Nc1cccn(Cc2c(Cl)cccc2Cl)c1=O)C1CC1	.	.	.	27µM	.	.
CCOC(=O)C1(C)C=C(Nc2ccc(O)cc2)C(=O)N1c1ccc(O)cc1 (stereo unspecified)	.	-49	.	.	.	.
Cc1ccc(C(C[N+](=O)[O-])c2c(-c3ccccc3O)[nH][nH]c2=O)cc1 (stereo unspecified)	.	.	.	?	22µM	?
Fc1cccc(/C=C2\CCCC3=C2NC(=S)NC3c2cccc(F)c2)c1 (stereo unspecified)	.	.	.	?	79µM	.
CC(=O)Oc1ccc2c3c(c(=O)oc2c1)CCCC3	.	.	.	.	.	.
CCOC(=O)CCCNC(=O)N1CCc2nc(COc3ccccc3)c3c(c2C1)CO[C@@H](C)C3	/	.	/	/	/	/
CC[C@@H](C)[C@H](NS(=O)(=O)c1cccc2ccccc12)C(=O)N[C@H](C=O)Cc1c[nH]c2ccccc12	/	/	/	/	31.6µM	/
O=C(NCCc1ccccc1)c1ccc(-c2ccccc2Cl)o1	/	.	.	.	.	.
Cc1ccc(N=C2C(=S)N(c3ccc(C)cc3)C(=N)N2/N=C/c2ccc(Cl)cc2)cc1	.	.	.	?	?	.
C/C(Cl)=C\Cn1c(Nc2ccc(C)cc2)nc2c1c(=O)n(C)c(=O)n2C	.	.	.	.	.	.
SMILES	GALK inh	Coupling enz	USP2a block	PLK1 PBD block	VDR inhibitor	USP1 inh
Cc1ccc(NCN2C(=O)C3C4CCC(C4)C3C2=O)cc1 (stereo unspecified)	.	.	.	/	/	/
CC1(CCc2ccc3c(c2)OCO3)NC(=O)c2ccccc2N1 (stereo unspecified)	.	.	.	8.4µM	?	.
COC(=O)/C(=C\c1ccc([N+](=O)[O-])o1)NC(=O)c1ccccc1	.	.	.	.	.	.
COc1ccc(-c2nc3ccccc3o2)cc1NC(=O)C(C)Oc1ccc(Cl)cc1Cl (stereo unspecified)	/	/	/	/	.	.
CCC(C(=O)O)N1C(=O)/C(=C/C(C)=C/c2ccccc2)SC1=S (stereo unspecified)	.	.	.	23.8µM	?	.
Cc1ccc(S(=O)(=O)N2CCOCC2)cc1NC(=O)CNc1ccccc1N1CCCC1=O	/	/	.	.	.	.
Cc1ccc(-c2nc3cnccn3c2Nc2ccccc2)o1	.	.	.	.	?	.
Nc1ccc2c(S(=O)(=O)O)cccc2c1S(=O)(=O)O	/	/	/	.	.	?
